High-throughput results as filed in PubChem.
Sampled rows, rich in hits. Any-hit rate of the full collection: about 1.5%.
RAD52 inh: RAD52 (human) annealing inhibition; recombinant RAD52 DNA annealing, FRET fluorescence; inhibition, % at 18.7 µM; 0.46% of 360,000 active; AID 651710;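 active = every replicate showing at least 50% inhibition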
Target sequence (P43351 whole entry, looked up): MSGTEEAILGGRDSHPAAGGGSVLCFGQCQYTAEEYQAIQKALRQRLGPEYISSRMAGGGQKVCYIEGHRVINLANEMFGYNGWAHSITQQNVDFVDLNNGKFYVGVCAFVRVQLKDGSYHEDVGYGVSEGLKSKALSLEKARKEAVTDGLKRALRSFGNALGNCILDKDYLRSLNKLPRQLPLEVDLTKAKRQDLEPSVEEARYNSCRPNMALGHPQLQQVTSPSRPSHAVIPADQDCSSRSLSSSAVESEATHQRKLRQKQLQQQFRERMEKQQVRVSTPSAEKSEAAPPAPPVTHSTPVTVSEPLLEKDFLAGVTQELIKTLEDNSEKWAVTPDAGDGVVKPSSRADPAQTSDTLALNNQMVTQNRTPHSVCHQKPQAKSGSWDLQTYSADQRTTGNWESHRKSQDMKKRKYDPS
miR122 inh: inhibitors of miR-122 in Huh7 cells; 0.3% of 340,000 active; AID 602342; activation (reporter increase), % at 12.5 µM; Huh7 miR-122 Renilla luciferase sensor, 48 h; neutral wells = 0, positive control = 100;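 active = mean replicate activation score at least 90 and every replicate individually at or above 90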;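 also: higher luciferase means less miR-122 activity so hits act as miR-122 inhibitors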
Casp6 inh: caspase-6 (human) enzyme inhibition; P55212; purified caspase-6, Z-VEID-R110 cleavage fluorescence; inhibition, % at 12.5 µM; 0.53% of 350,000 active;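 active = mean inhibition across replicates at least about 35%, with every replicate also reaching that limit, limit read from the data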
MLL AF4-AF9 inh: MLL-AF4/AF9 protein interaction inhibition. AlphaScreen, biotin-AF4 peptide binding to FLAG-AF9. AID 651704. 0.47% of 350,000 active. inhibition, % at 10 µM. P42568;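 active = every replicate reaching a set inhibition limit, whatever the replicate mean, cut at about 25% in these data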
NSD2 inh: inhibitors of human histone methyltransferase NSD2. O96028. NSD2 peptide methylation, AlphaScreen, 120 min. inhibition, % at 12.5 µM. 0.54% of 310,000 active; in the data active = inhibition above about 50%
A number is an active result; . = inactive; ? = inconclusive; / = no result shown; ! = a repeat was not active; [ ] = remark or other dose.

SMILES	RAD52 inh	miR122 inh	Casp6 inh	MLL AF4-AF9 inh	NSD2 inh
Cc1noc(C)c1NC(=O)N(C)C[C@@H]1OCCCC[C@H](C)Oc2ccc(NC(=O)C3CCCCC3)cc2C(=O)N([C@@H](C)CO)C[C@H]1C	.	.	.	.	/
Cc1ccc(S(=O)(=O)N[C@@H]2CC[C@@H](CCNC(=O)c3ccc4c(c3)OCO4)O[C@H]2CO)cc1	.	/	.	.	/
Cc1ccc(N2CCN(/N=C/c3c(C)nn(-c4ccccc4)c3Cl)CC2)cc1	.	/	45.0	.	.
NC(=O)C1=CC2C3C=CC2(O)C(=O)OC3O1 (configuration not stated)	.	135.6	.	.	.
Cc1cccn2c(=O)c3cc(C#N)c(=NC(=O)c4ccco4)n(Cc4ccco4)c3nc12	.	.	67	.	.
Cc1ccc(S(=O)(=O)N(C)C[C@@H]2Oc3cc(Br)ccc3S(=O)(=O)N([C@H](C)CO)C[C@@H]2C)cc1	.	.	.	.	/
Cc1ccn2c(=S)[nH]nc2c1	.	.	36.6	.	.
CO[C@@H]1CN(C)C(=O)c2ccc(NC(=O)c3ccccn3)cc2OC[C@@H](C)N(Cc2ccccn2)C[C@H]1C	/	.	/	/	/
CCOc1ccc(S(=O)(=O)Nc2cc(NS(=O)(=O)c3ccc(OCC)cc3)cc(C(=O)O)c2)cc1	.	/	70	.	.
N=C(N)c1ccc(Cl)cc1	.	/	.	.	.
COc1ccc2c3c(n(C)c2c1)[C@@H](CO)NCC31CCN(Cc2ccc(-c3ccccn3)cc2)CC1	83.4	/	/	?	/
O=C(Cc1ccncc1)NCC[C@@H]1CC[C@@H](NC(=O)C2CCCCC2)[C@@H](CO)O1	.	/	.	.	/
COc1ccc2c3c(n(C)c2c1)[C@H](CO)N(C(=O)C1CCCCC1)CC31CCN(C)CC1	/	/	/	.	/
C=CCOc1ccc(CN(C)Cc2nc3cc(C(F)(F)F)ccc3c(=O)[nH]2)cc1	.	.	.	.	.
Cc1ccccc1S(=O)(=O)N1CCCCN2[C@H](C1)[C@@H](c1ccc(C#CCN(C)C)cc1)[C@@H]2CO	59.8	.	.	.	/
Cn1c2ccccc2c2cc(/C=N/NC(=O)c3cc(O)ccc3O)ccc21	.	.	48.2	.	.
CNC[C@@H]1OCCCC[C@@H](C)Oc2ccc(N(C)C)cc2C(=O)N([C@@H](C)CO)C[C@H]1C	/	/	.	.	/
CCCN1C[C@@H](C)[C@@H](OC)CN(C)C(=O)c2ccc(NC(=O)Nc3cccc(OC)c3)cc2OC[C@@H]1C	68	/	.	.	/
COc1ccc(CNc2ncnc3cc(Cl)ccc23)cc1OC	.	/	.	.	.
CO[C@H]1CN(C)C(=O)c2ccc(NC(C)=O)cc2OC[C@@H](C)N(C(=O)C2CCC2)C[C@H]1C	.	/	.	.	/
CO[C@@H]1CN(C)C(=O)c2ccc(NC(=O)C3CCCC3)cc2OC[C@H](C)N(CCC(F)(F)F)C[C@@H]1C	.	.	.	.	/
C[C@@H]1CN([C@@H](C)CO)C(=O)c2cc(NC(=O)Nc3ccccc3)ccc2O[C@@H]1CN(C)Cc1ccc2c(c1)OCO2	.	.	54.3	.	/
c1ccc(-c2nc(-n3ccnc3)nc(-n3ccnc3)n2)cc1	/	/	/	/	.
CCCC(=O)Nc1ccc2c(c1)C(=O)N(C)C[C@H](OC)[C@H](C)CN(Cc1ccc(F)cc1)[C@@H](C)CO2	/	.	/	/	/
COc1ccc(C)cc1S(=O)(=O)Nc1cccc(SC)c1	/	166	/	/	.
SMILES	RAD52 inh	miR122 inh	Casp6 inh	MLL AF4-AF9 inh	NSD2 inh
O=C(CSc1ccsc1[N+](=O)[O-])Nc1cc(F)ccc1F	.	/	36	.	.
COc1ccc2c3c(n(C)c2c1)[C@@H](CO)NCC31CCN(S(=O)(=O)c2cccc(C)c2)CC1	54.1	/	.	27.4	/
CCCN(C)C[C@@H]1OCCCC[C@@H](C)Oc2ccc(NC(=O)NC(C)C)cc2C(=O)N([C@@H](C)CO)C[C@@H]1C	.	.	.	.	/
CSc1ncccc1C(=O)Nc1ncc(C)s1	.	/	.	.	.
CO[C@@H]1CN(C)C(=O)c2cc(NC(=O)C3CC3)ccc2OC[C@H](C)N(C(=O)c2ccccn2)C[C@H]1C	/	.	/	/	/
CCc1cccc(NS(=O)(=O)c2ccc3c(c2)n(C)c(=O)n3C)c1	.	117	.	.	.
COc1ccc2c3c([nH]c2c1)[C@@H](CO)N(C(=O)c1ccncc1)CC31CCN(C(=O)c2ccncc2)CC1	.	/	.	.	/
C[C@@H]1CN([C@@H](C)CO)C(=O)c2cc(NC(=O)C3CC3)ccc2O[C@H]1CN(C)C(=O)Nc1ccc(F)cc1	.	.	.	.	/
FC(F)(F)c1ccc(Cl)c(-n2c(-c3ccco3)n[nH]c2=S)c1	.	.	.	.	.
CCn1cc(C(=O)O)c(=O)c2cc(F)c(N3CCN(C(=S)NC(=O)c4ccccc4Br)CC3)cc21	.	.	36.0	.	.
CC(C)(C)Nc1c2ccccc2nc2ccccc12	.	.	.	.	.
CC1CCN(CC(=O)Nc2ccc(S(=O)(=O)N3CCCCC3)cc2)CC1	.	.	.	.	.
CC(C)c1cn(CC[C@H]2CC[C@@H](NC(=O)C3CCCC3)[C@H](CO)O2)nn1	.	.	.	.	/
Cc1ccc(NC(=O)CSc2nnc(Cc3csc(C)n3)o2)c(C)c1	.	/	62	.	.
CN(C)CCCNc1nc(-c2ccc(Cl)cc2)nc2ccccc12	50.1	/	.	.	.
C/C=C/c1ccc([C@H]2[C@@H](CO)N3CCCCN(S(=O)(=O)c4ccc(OC)cc4)C[C@H]23)cc1	60.3	.	.	.	/
CC(C)NC(=S)N1CCn2c(nc3ccccc32)C1	.	116	.	.	.
N=C1/C(=C\c2ccc(-c3cccc(C(=O)O)c3)o2)C(=O)N=C2SC=C(c3ccccc3)N12	.	.	50	.	/
CC(C)NC(=O)N(C)C[C@H]1OCCCC[C@@H](C)Oc2ccc(NS(=O)(=O)c3ccccc3)cc2C(=O)N([C@@H](C)CO)C[C@@H]1C	.	/	/	.	/
COc1cccc2c(SCC(=O)N/N=C/c3ccc(O)c(O)c3)cc(C)nc12	.	.	/	.	132.0
Cc1ccc(/C=C2\C(=N)N3N=C(CC(=O)N4CCOCC4)SC3=NC2=O)o1	.	.	38	.	.
O=C1CCc2cc(Br)ccc2O1	.	/	45	.	/
c1ccc2c(c1)ccc1nnnn12	.	168.2	.	/	.
C[C@H]1CN([C@@H](C)CO)C(=O)c2cc(N(C)C)ccc2O[C@H]1CN(C)Cc1ccc(C(=O)Nc2ccccc2N)cc1	/	119.5[16.7 µM]	/	/	/
